According to PubChem BioAssay AID1159580 (chemical genetic matrix, 2015):
The campaign covered roughly 5,500 compounds. About 2,000 (36%) were called active. Another 18% or so got no clear call; they are omitted. Cut-off read from the data, not from the text of the source: active = normalized growth mostly below about 0.91 (no sharp cut-off); inconclusive = no clear call, values can overlap the other calls; inactive = mostly above about 0.92. The list shows a part of the results.

Assay: chemical genetic growth profiling, strain panel (AID 1159580);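 note: tested at 20 µM; growth read once vehicle control cultures reached saturation at 30 °C; 1 = growth at the plate median or of vehicle wells; lower values mean less growth of the strain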
Details: S. cerevisiae deletion strains, growth OD

Measured: normalized growth

COc1ccc(C(=O)c2ccccc2)c(O)c1O
inactive: locus YAL013W, strain DEP1, stronger effect = lower value 0.929 | locus YAL021C, strain ccr4, stronger effect = lower value 0.981 | locus YAL026C, strain drs2, stronger effect = lower value 0.973 | locus YAL030W, strain snc1, stronger effect = lower value 0.974 | locus YBL061C, strain skt5, stronger effect = lower value 0.973 | locus YBR009C, strain hhf1, stronger effect = lower value 0.973 | locus YBR021W, strain FUR4, stronger effect = lower value 0.853 | locus YBR023C, strain chs3, stronger effect = lower value 0.969 | locus YBR171W, strain sec66, stronger effect = lower value 0.945 | locus YBR229C, strain ROT2, stronger effect = lower value 0.999 | locus YBR231C, strain swc5, stronger effect = lower value 0.962 | locus YBR279W, strain paf1, stronger effect = lower value 0.957 | locus YCL011C, strain gbp2, stronger effect = lower value 0.968 | locus YCL016C, strain dcc1, stronger effect = lower value 0.986 | locus YCL029C, strain bik1, stronger effect = lower value 0.956 | locus YCL061C, strain MRC1, stronger effect = lower value 0.968 | locus YCL069W, strain vba3, stronger effect = lower value 0.986 | locus YCR088W, strain abp1, stronger effect = lower value 0.981 | locus YDL005C, strain med2, stronger effect = lower value 0.971 | locus YDL035C, strain GPR1, stronger effect = lower value 0.974 | locus YDL040C, strain nat1, stronger effect = lower value 0.985 | locus YDL074C, strain BRE1, stronger effect = lower value 0.868 | locus YDL101C, strain DUN1, stronger effect = lower value 0.953 | locus YDL134C, strain PPH21, stronger effect = lower value 0.904 | locus YDR001C, strain nth1, stronger effect = lower value 0.975 | locus YDR069C, strain doa4, stronger effect = lower value 0.939 | locus YDR101C, strain arx1, stronger effect = lower value 0.983 | locus YDR159W, strain sac3, stronger effect = lower value 0.975 | locus YDR162C, strain NBP2, stronger effect = lower value 0.947 | locus YDR195W, strain ref2 1.02 | locus YDR297W, strain sur2, stronger effect = lower value 0.966 | locus YDR318W, strain mcm21, stronger effect = lower value 0.933 | locus YDR334W, strain swr1, stronger effect = lower value 0.951 | locus YDR335W, strain msn5, stronger effect = lower value 0.97 | locus YDR388W, stronger effect = lower value 0.962 | locus YDR392W, strain spt3, stronger effect = lower value 0.851 | locus YEL003W, strain gim4, stronger effect = lower value 0.96 | locus YEL037C, strain rad23, stronger effect = lower value 0.964 | locus YEL061C, strain CIN8 (second series), stronger effect = lower value 0.974 | locus YEL061C, strain CIN8, stronger effect = lower value 0.967 | locus YER015W, strain faa2, stronger effect = lower value 0.965 | locus YER016W, strain bim1, stronger effect = lower value 0.972 | locus YER110C, stronger effect = lower value 0.936 | locus YER111C, strain swi4, stronger effect = lower value 0.97 | locus YER155C, strain BEM2, stronger effect = lower value 1.02 | locus YER167W, strain BCK2, stronger effect = lower value 0.997 | locus YFR010W, strain ubp6, stronger effect = lower value 0.937 | locus YGL086W, strain mad1, stronger effect = lower value 0.937 | locus YGL167C, strain pmr1, stronger effect = lower value 0.955 | locus YGL173C, strain kem1, stronger effect = lower value 0.948 | locus YGL227W, strain vid30, stronger effect = lower value 0.99 | locus YGL240W, strain doc1, stronger effect = lower value 0.92 | locus YGL248W, strain PDE1, stronger effect = lower value 0.92 | locus YGL253W, strain hxk2, stronger effect = lower value 0.979 | locus YGR078C, strain PAC10, stronger effect = lower value 0.891 | locus YHR013C, strain ard1, stronger effect = lower value 0.941 | locus YHR027C, strain rpn1, stronger effect = lower value 0.959 | locus YHR030C, strain SLT2, stronger effect = lower value 0.979 | locus YHR079C, strain IRE1 (second series), stronger effect = lower value 0.932 | locus YHR094C, strain hxt1, stronger effect = lower value 0.955 | locus YHR129C, strain ARP1, stronger effect = lower value 0.927 | locus YHR142W, strain chs7, stronger effect = lower value 0.939 | locus YHR200W, strain rpn10, stronger effect = lower value 0.937 | locus YIL066C, strain RNR3, stronger effect = lower value 0.976 | locus YIL073C, strain SPO22, stronger effect = lower value 0.897 | locus YIL125W, strain kgd1, stronger effect = lower value 0.969 | locus YIR030C, strain dcg1, stronger effect = lower value 0.958 | locus YJL092W, strain hpr5, stronger effect = lower value 0.967 | locus YJL095W, strain BCK1 (second series), stronger effect = lower value 0.971 | locus YJL115W, strain asf1, stronger effect = lower value 0.945 | locus YJL129C, strain trk1, stronger effect = lower value 0.966 | locus YJL134W, strain LCB3, stronger effect = lower value 0.991 | locus YJL154C, strain vps35, stronger effect = lower value 0.972 | locus YJL164C, strain tpk1, stronger effect = lower value 0.96 | locus YJL166W, strain qcr8, stronger effect = lower value 0.973 | locus YJL168C, strain set2, stronger effect = lower value 0.96 | locus YJL187C, strain SWE1 (second series), stronger effect = lower value 0.885 | locus YJL187C, strain SWE1, stronger effect = lower value 0.971 | locus YJR043C, strain POL32, stronger effect = lower value 0.942 | locus YKL009W, strain mrt4, stronger effect = lower value 0.933 | locus YKL068W, stronger effect = lower value 0.957 | locus YKL085W, strain MDH1 (second series), stronger effect = lower value 0.963 | locus YKL085W, strain MDH1, stronger effect = lower value 0.963 | locus YKL160W, strain elf1, stronger effect = lower value 0.971 | locus YKR026C, strain gcn3, stronger effect = lower value 0.964 | locus YKR091W, strain srl3, stronger effect = lower value 0.978 | locus YLL001W, strain dnm1, stronger effect = lower value 0.974 | locus YLL026W, stronger effect = lower value 0.988 | locus YLL041C, strain sdh2, stronger effect = lower value 0.957 | locus YLR027C, strain aat2, stronger effect = lower value 0.975 | locus YLR039C, strain RIC1, stronger effect = lower value 0.788 | locus YLR058C, strain SHM2, stronger effect = lower value 0.933 | locus YLR102C, strain apc9, stronger effect = lower value 0.974 | locus YLR221C, strain rsa3, stronger effect = lower value 0.98 | locus YLR258W, strain gsy2, stronger effect = lower value 0.97 | locus YLR262C, strain YPT6, stronger effect = lower value 0.824 | locus YLR268W, strain sec22, stronger effect = lower value 0.907 | locus YLR320W, strain mms22, stronger effect = lower value 0.936 | locus YLR330W, strain CHS5, stronger effect = lower value 0.947 | locus YLR342W, strain FKS1 (second series), stronger effect = lower value 0.851 | locus YLR342W, strain FKS1, stronger effect = lower value 0.977 | locus YLR357W, strain rsc2, stronger effect = lower value 0.885 | locus YLR370C, strain arc18, stronger effect = lower value 0.975 | locus YLR371W, strain rom2, stronger effect = lower value 0.948 | locus YLR384C, strain iki3, stronger effect = lower value 0.968 | locus YML016C, strain PPZ1, stronger effect = lower value 0.979 | locus YML032C, strain rad52, stronger effect = lower value 0.926 | locus YML120C, strain ndi1, stronger effect = lower value 0.967 | locus YML124C, strain tub3, stronger effect = lower value 0.957 | locus YMR078C, strain ctf18, stronger effect = lower value 0.931 | locus YMR125W, strain sto1, stronger effect = lower value 0.97 | locus YMR129W, stronger effect = lower value 0.973 | locus YMR205C, strain PFK2, stronger effect = lower value 0.991 | locus YMR223W, strain ubp8, stronger effect = lower value 0.909 | locus YMR231W, strain pep5, stronger effect = lower value 0.973 | locus YMR307W, strain GAS1, stronger effect = lower value 0.983 | locus YNL067W, strain RPL9B, stronger effect = lower value 0.918 | locus YNL071W, strain lat1, stronger effect = lower value 0.971 | locus YNL153C, strain GIM3, stronger effect = lower value 0.906 | locus YNL209W, strain ssb2, stronger effect = lower value 0.965 | locus YNL233W, strain BNI4, stronger effect = lower value 0.895 | locus YNL248C, strain rpa49, stronger effect = lower value 0.984 | locus YNL250W, strain rad50, stronger effect = lower value 0.9 | locus YNL298W, strain CLA4, stronger effect = lower value 0.965 | locus YNL322C, strain KRE1 (second series), stronger effect = lower value 0.978 | locus YNR049C, strain mso1, stronger effect = lower value 0.983 | locus YOL006C, strain TOP1, stronger effect = lower value 0.69 | locus YOL012C, strain htz1 0.47 | locus YOL147C, strain pex11, stronger effect = lower value 0.963 | locus YOR001W, strain rrp6, stronger effect = lower value 0.955 | locus YOR061W, strain CKA2, stronger effect = lower value 0.989 | locus YOR069W, strain VPS5, stronger effect = lower value 0.948 | locus YOR070C, strain gyp1, stronger effect = lower value 0.975 | locus YOR080W, strain dia2, stronger effect = lower value 0.989 | locus YOR083W, strain WHI5, stronger effect = lower value 0.953 | locus YOR106W, strain vam3, stronger effect = lower value 0.932 | locus YOR136W, strain idh2, stronger effect = lower value 0.952 | locus YOR144C, strain elg1, stronger effect = lower value 0.971 | locus YOR184W, strain ser1, stronger effect = lower value 0.996 | locus YOR265W, strain rbl2, stronger effect = lower value 0.973 | locus YOR270C, strain vph1, stronger effect = lower value 0.854 | locus YOR290C, strain snf2, stronger effect = lower value 0.929 | locus YOR316C, strain cot1, stronger effect = lower value 0.948 | locus YPL051W, strain arl3, stronger effect = lower value 0.936 | locus YPL078C, strain atp4, stronger effect = lower value 0.975 | locus YPL106C, strain sse1, stronger effect = lower value 0.901 | locus YPL240C, strain hsp82, stronger effect = lower value 0.954 | locus YPL241C, strain CIN2, stronger effect = lower value 0.977 | locus YPR119W, strain clb2, stronger effect = lower value 0.947 | locus YPR141C, strain kar3, stronger effect = lower value 0.923 | strain wtn01, stronger effect = lower value 0.971
active: locus YDL185W, strain tfp1, stronger effect = lower value 0.901 | locus YDL192W, strain arf1, stronger effect = lower value 0.892 | locus YDR137W, strain rgp1, stronger effect = lower value 0.787 | locus YDR502C, strain sam2, stronger effect = lower value 0.9 | locus YER155C, strain BEM2 (second series), stronger effect = lower value 0.81 | locus YGL078C, strain dbp3, stronger effect = lower value 0.909 | locus YGR135W, strain pre9, stronger effect = lower value 0.846 | locus YGR252W, strain gcn5, stronger effect = lower value 0.698 | locus YJL095W, strain BCK1, stronger effect = lower value 0.724 | locus YKR001C, strain vps1, stronger effect = lower value 0.781 | locus YLR262C, strain YPT6 (second series), stronger effect = lower value 0.843 | locus YLR418C, strain cdc73, stronger effect = lower value 0.825 | locus YMR058W, strain fet3, stronger effect = lower value 0.897 | locus YNL271C, strain bni1, stronger effect = lower value 0.908 | locus YNL307C, strain MCK1, stronger effect = lower value 0.906 | locus YNR052C, strain pop2, stronger effect = lower value 0.896 | locus YPR163C, strain tif3, stronger effect = lower value 0.813 | locus YPR167C, strain met16, stronger effect = lower value 0.919
